Data: PubChem BioAssay (EPA / NIEHS)
Records with an inconclusive call do not appear. Activity calls are given as the source filed them. Rule for the calls: active = hit-call score of the fitted dose curve at least 0.9, where 1 is the maximum; inconclusive = response in the unintended direction; inactive = score below 0.9.

test: Tanguay_ZF_120hpf_NC_legacy: (Legacy) Oregon State University Tanguay Lab 120 Hour Post-fertilization zebrafish Assay for Notochord and Tail Malformation (AID 2283656)
Procedure: Tanguay_ZF_120hpf_legacy is a whole embryo, multiplexed endpoint assay using zebrafish larvae exposed for 120 hours post fertilization on a 96-well plate.Tanguay_ZF_120hpf_NC_legacy is one of one assay component(s) measured or calculated from the Tanguay_ZF_120hpf_legacy assay. It is designed to make measurements of zebrafish development as detected with brightfield microscopy of developing zebrafish embryos.Data from the assay component Tanguay_ZF_120hpf_NC_legacy was analyzed into 1 assay endpoints. This assay endpoint, Tanguay_ZF_120hpf_NC_legacy, was analyzed in the positive analysis fitting direction relative to DMSO as the negative control and baseline of activity. Using a type of morphology reporter, gain-of-signal activity can be used to understand changes in developmentals as they relate to the whole embryo. To generalize the intended target to other relatable targets, this assay endpoint is annotated to the zebrafish development intended target family, where the subfamily is embryonic notochord morphogenesis.
Zebrafish husbandry: Tropical 5D wild-type adult zebrafish were housed in at an approximate density of 1000 per 100 gallon tank at the Sinnhuber Aquatic Research Laboratory, Oregon State University, Corvallis, OR. Each tank was kept at standard laboratory conditions of 28C on a 14-h light/10-h dark photoperiod in fish water consisting of reverse osmosis water supplemented with a commercially available salt (Instant Ocean). Spawning funnels were placed into the tanks the night prior, and embryos were collected and staged. To increase bioavailability, the chorion was enzymatically removed using pronase (63.6mg/ml, >/= 3.5U/mg, Sigma-Aldrich: P5147) at 4 hours post fertilization (hpf) using a custom automated dechorionator.Chemical exposures: Six hpf dechorionated embryos were placed 1 embryo per well in a 96-well plate prefilled with 90 ul of EM using automated embryo placement systems (AEPS). Ten microliters of each row of dilution plate 2 was added to 2 exposure plates. The final DMSO concentration used was 0.64% (vol/vol). Thirty-two embryos were also exposed to 5uM trimethyltin chloride (positive control). Plates were sealed to prevent evaporation and foil covered to reduce light exposure and kept in a 28C incubator. Embryos were statically exposed until 120 hpf. At 24 hpf, embryos were assessed for photomotor response using a custom photomotor response analysis tool (PRAT) and for developmental toxicity endpoints (MO24: mortality at 24 hpf, DP: developmental progression, SM: spontaneous movement, and NC: notochord distortion). At 120 hpf, locomotor activity was measured using Viewpoint Zebralab and assessed for 18 endpoints. Zebrafish acquisition and analysis program (ZAAP), a custom program designed to inventory, acquire, and manage zebrafish data, was used to collect developmental endpoints as either present or absent (i.e., binary responses were recorded). If mortality occurred for an embryo (at either 24 or 120 hpf), the non-mortality endpoints were not measured.

SMILES	outcome
CCCCc1oc2ccccc2c1C(=O)c1cc(I)c(OCCN(CC)CC)c(I)c1	inactive
CCCCCCCCCCCCCCC	inactive
O=C(CCCN1CCC(O)(c2ccc(Cl)cc2)CC1)c1ccc(F)cc1	inactive
CN(C)CCOC(c1ccccc1)c1ccccc1	inactive
O=C(c1ccccc1)c1ccccc1	inactive
CCC(C)c1ccccc1O (centres undefined)	inactive
N=C(N)c1ccc(OCCCCCOc2ccc(C(=N)N)cc2)cc1	inactive
CCCCC=O	inactive
O=C1NS(=O)(=O)c2ccccc21	inactive
CCCCC(CC)C(=O)O (centres undefined)	inactive
OCC(CO)(CBr)CBr	inactive
CS(=O)(=O)c1ccc([C@@H](CC2CCCC2)C(=O)Nc2cnccn2)cc1Cl	inactive
Cc1[nH]nc2c1N=C(c1ccccc1Cl)c1cc([N+](=O)[O-])ccc1N2	inactive
CN(Cc1cnc2nc(N)nc(N)c2n1)c1ccc(C(=O)N[C@@H](CCC(=O)O)C(=O)O)cc1	inactive
